Test results published in PubChem BioAssay (EPA / NIEHS).
“And” between values parts separate entries of the source, which are not always exact repeats. Identical values can stand only once. Where a structure was tested more than once in an assay, its records may differ in their call. The source made the active and inactive calls. The calls were made as follows: active = hit-call score of the fitted dose curve at least 0.9, where 1 is the maximum; inactive = score below 0.9.

Experiments:
[1] = read-out: urokinase plasminogen activator (uPA), PLAU (gene 5328); experiment: BSK_KF3CT_uPA: BioMAP Diversity Plus: KF3CT Assay for urokinase plasminogen activator (uPA) Biomarker Activity (AID 2283075); conditions: primary human keratinocytes with fibroblasts; actives raise or lower the signal
In short: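 Values derive from bidirectional fitting against DMSO controls. Keratinocyte/foreskin fibroblast co-cultures received chemical; 24 h later uPA was detected by ELISA, with SRB total-protein staining in parallel wells for overt cytotoxicity.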

CD40, CD40 (gene 958) = experiment: BSK_LPS_CD40: BioMAP Diversity Plus: LPS Assay for CD40 Biomarker Activity (AID 2283076); conditions: primary human HUVEC with PBMC; actives raise or lower the signal
In short: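 HUVEC plus PBMC co-culture stimulated with LPS; CD40 quantified by ELISA 24 h after compound dosing. Fitting was bidirectional relative to DMSO. SRB staining of parallel cultures flagged overt cytotoxicity.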

[2] = read-out: E-selectin (Homo sapiens) (UniProt P16581); experiment: BSK_LPS_Eselectin: BioMAP Diversity Plus: LPS Assay for Eselectin Biomarker Activity (AID 2283077); conditions: primary human HUVEC with PBMC; actives raise or lower the signal
In short: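 Human umbilical vein endothelial cells co-cultured with PBMC under LPS stimulation; cell-surface E-selectin measured by ELISA 24 h after dosing. Change in either direction versus DMSO, with SRB total-protein staining in parallel cultures for cytotoxicity.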

[3] = read-out: Interleukin-8 (IL8), CXCL8 (gene 3576); experiment: BSK_LPS_IL8: BioMAP Diversity Plus: LPS Assay for Interleukin-8 (IL8) Biomarker Activity (AID 2283078); conditions: primary human HUVEC with PBMC; actives raise or lower the signal
In short: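 Human umbilical vein endothelial cells co-cultured with PBMC, LPS-stimulated, exposed to compound for 24 h. IL-8 quantified by ELISA; fitted in both directions against DMSO, with SRB total-protein staining of parallel cultures for cytotoxicity.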

[4] = BSK_LPS_SRB: Viability Assessment in the BioMAP Diversity Plus: LPS Assay (AID 2283079); conditions: primary human HUVEC with PBMC;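 also: total protein by sulforhodamine B absorbance as a cytotoxicity measure; measured one day after compound addition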
In short: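 Co-culture of human umbilical vein endothelial cells and PBMC, read 24 h after dosing. Total protein by 0.1% SRB staining after 10% TCA fixation, absorbance at 560 nm; bidirectional fit against DMSO.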

[5] = read-out: Interleukin-1 alpha (IL1a), IL1A (gene 3552); experiment: BSK_LPS_IL1a: BioMAP Diversity Plus: LPS Assay for Interleukin-1 alpha (IL1a) Biomarker Activity (AID 2283080); conditions: primary human HUVEC with PBMC; actives raise or lower the signal
In short: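 Human umbilical vein endothelial cells co-cultured with PBMC and stimulated with LPS; IL-1a measured by ELISA 24 h after dosing. Bidirectional fitting against DMSO; cytotoxicity checked by SRB staining in parallel cultures.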

[6] = read-out: Monocyte Chemoattractant Protein-1 (MCP1), CCL2 (gene 6347); experiment: BSK_LPS_MCP1: BioMAP Diversity Plus: LPS Assay for Monocyte Chemoattractant Protein-1 (MCP1) Biomarker Activity (AID 2283081); conditions: primary human HUVEC with PBMC; actives raise or lower the signal;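 as to AC50: secreted MCP-1 protein quantified by ELISA in culture supernatant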
In short: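 Human umbilical vein endothelial cells co-cultured with PBMC, LPS-stimulated; secreted MCP-1 measured by ELISA 24 h after compound addition. Bidirectional curve fitting against DMSO baseline; SRB total-protein staining in parallel cultures for cytotoxicity.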

[7] = BSK_LPS_PGE2: BioMAP Diversity Plus: LPS Assay for Prostaglandin E2 (PGE2) Biomarker Activity (AID 2283082); conditions: primary human HUVEC with PBMC; actives raise or lower the signal;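 as to AC50: secreted prostaglandin E2 measured by ELISA in LPS-stimulated co-culture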
In short: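 Compounds were added to the LPS co-culture of endothelium and PBMC, and PGE2 was measured by ELISA after 24 h. Responses in either direction were fitted with DMSO as baseline.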

[8] = read-out: Macrophage colony-stimulating factor (MCSF), CSF1 (gene 1435); experiment: BSK_LPS_MCSF: BioMAP Diversity Plus: LPS Assay for Macrophage colony-stimulating factor (MCSF) Biomarker Activity (AID 2283083); conditions: primary human HUVEC with PBMC; actives raise or lower the signal
In short: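 HUVEC–PBMC co-culture, M-CSF measured by ELISA 24 h after chemical dosing. Fitted in both directions relative to DMSO as negative control; overt cytotoxicity assessed by SRB total-protein staining in parallel cultures.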

[9] = read-out: Tumor necrosis factor (Homo sapiens) (UniProt P01375); experiment: BSK_LPS_TNFa: BioMAP Diversity Plus: LPS Assay for Tumour Necrosis Factor alpha (TNFa) Biomarker Activity (AID 2283085); conditions: primary human HUVEC with PBMC; actives raise or lower the signal;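 as to AC50: TNFa protein level quantified by ELISA in the co-culture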
In short: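 Cells (umbilical vein endothelium plus peripheral blood mononuclear cells) were dosed with chemical, incubated 24 h, then TNFa was quantified by ELISA; values derive from bidirectional fitting with DMSO as baseline.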

[10] = read-out: Vascular cell adhesion molecule 1 (VCAM1), VCAM1 (gene 7412); experiment: BSK_LPS_VCAM1: BioMAP Diversity Plus: LPS Assay for Vascular cell adhesion molecule 1 (VCAM1) Biomarker Activity (AID 2283086); conditions: primary human HUVEC with PBMC; actives raise or lower the signal
In short: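 Cells are dosed in an LPS-stimulated endothelial/mononuclear co-culture and, after 24 h, VCAM-1 is quantified by ELISA. Activity in either direction is fitted relative to the DMSO negative control.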

CD38, CD38 (gene 952) = experiment: BSK_SAg_CD38: BioMAP Diversity Plus: SAg Assay for CD38 Biomarker Activity (AID 2283087); conditions: primary human HUVEC with PBMC; actives raise or lower the signal
In short: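 CD38 quantified by ELISA (fluorescence) in a superantigen-activated endothelial cell–PBMC co-culture at 24 h post-dose. Activity fitted in both directions relative to DMSO; parallel SRB and Alamar Blue cytotoxicity read-outs.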

CD69, CD69 (gene 969) = experiment: BSK_SAg_CD69: BioMAP Diversity Plus: SAg Assay for CD69 Biomarker Activity (AID 2283089); conditions: primary human HUVEC with PBMC; actives raise or lower the signal;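 as to AC50: cell surface CD69 protein quantified by ELISA with fluorescence detection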
In short: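 HUVEC co-cultured with PBMC were dosed with chemical, and CD69 was measured by ELISA with fluorescence read-out 24 h later. Bidirectional curve fitting used DMSO as negative control and activity baseline.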

[11] = read-out: Monocyte Chemoattractant Protein-1 (MCP1), CCL2 (gene 6347); experiment: BSK_SAg_MCP1: BioMAP Diversity Plus: SAg Assay for Monocyte Chemoattractant Protein-1 (MCP1) Biomarker Activity (AID 2283090); conditions: primary human HUVEC with PBMC; actives raise or lower the signal
In short: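 Values derive from bidirectional fitting of ELISA-measured MCP1 against DMSO controls. Readings were taken 24 h after dosing human vascular endothelial cells co-cultured with peripheral blood mononuclear cells under superantigen stimulation.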

[12] = read-out: Monokine induced gamma interferon (MIG), CXCL9 (gene 4283); experiment: BSK_SAg_MIG: BioMAP Diversity Plus: SAg Assay for Monokine induced gamma interferon (MIG) Biomarker Activity (AID 2283092); conditions: primary human HUVEC with PBMC; actives raise or lower the signal
In short: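 HUVEC plus human PBMC co-culture, chemicals dosed and MIG (CXCL9) quantified by ELISA at 24 h. Bidirectional curve fitting against DMSO as negative control and baseline, so both gain and loss of signal count as activity.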

[13] = BSK_SAg_PBMCCytotoxicity: PBMC Cytotoxicity Assessment in the BioMAP Diversity Plus: SAg Assay (AID 2283093); conditions: primary human HUVEC with PBMC;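 also: PBMC viability measured as Alamar Blue reduction fluorescence at 546/580 nm; fitted both ways against DMSO so a hit may be loss or gain of signal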;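 as to AC50: PBMC superantigen activated with SEB plus TSST-1 one hour after compound addition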
In short: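 Alamar Blue reduction (6 h, 546/580 nm) reports PBMC cytotoxicity after 90 h superantigen activation (SEB, TSST-1; 20 ng/mL final each) with 1 h compound pre-treatment. Gain or loss of signal fitted versus DMSO.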

[14] = read-out: Interleukin-8 (IL8), CXCL8 (gene 3576); experiment: BSK_SAg_IL8: BioMAP Diversity Plus: SAg Assay for Interleukin-8 (IL8) Biomarker Activity (AID 2283094); conditions: primary human HUVEC with PBMC; actives raise or lower the signal
In short: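 Chemicals were dosed onto a human endothelial–PBMC co-culture, and IL-8 was quantified by ELISA after 24 h. Both increases and decreases were fitted relative to DMSO.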

[15] = BSK_SAg_Proliferation: Cell Proliferation Assessment in the BioMAP Diversity Plus: SAg Assay (AID 2283095); conditions: primary human HUVEC with PBMC;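 also: relative cell number as total protein by SRB absorbance in sub-confluent culture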
In short: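 Absorbance of sulforhodamine B at 560 nm reports total protein in a human vascular endothelial/PBMC co-culture after 96 h chemical exposure. Gain or loss of signal is fitted in both directions against DMSO.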

[16] = BSK_SAg_SRB: Viability Assessment in the BioMAP Diversity Plus: SAg Assay (AID 2283096); conditions: primary human HUVEC with PBMC;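 also: cells read one day after compound addition; hits may be either gain or loss of signal compared with DMSO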
In short: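 This overt-cytotoxicity endpoint quantifies protein in human endothelial/PBMC co-cultures at 24 h using SRB absorbance (560 nm) after trichloroacetic acid fixation. Values reflect signal change from the DMSO negative control, fitted bidirectionally.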

Measured: AC50

Sequence of E-selectin (Homo sapiens) (P16581 whole entry, looked up): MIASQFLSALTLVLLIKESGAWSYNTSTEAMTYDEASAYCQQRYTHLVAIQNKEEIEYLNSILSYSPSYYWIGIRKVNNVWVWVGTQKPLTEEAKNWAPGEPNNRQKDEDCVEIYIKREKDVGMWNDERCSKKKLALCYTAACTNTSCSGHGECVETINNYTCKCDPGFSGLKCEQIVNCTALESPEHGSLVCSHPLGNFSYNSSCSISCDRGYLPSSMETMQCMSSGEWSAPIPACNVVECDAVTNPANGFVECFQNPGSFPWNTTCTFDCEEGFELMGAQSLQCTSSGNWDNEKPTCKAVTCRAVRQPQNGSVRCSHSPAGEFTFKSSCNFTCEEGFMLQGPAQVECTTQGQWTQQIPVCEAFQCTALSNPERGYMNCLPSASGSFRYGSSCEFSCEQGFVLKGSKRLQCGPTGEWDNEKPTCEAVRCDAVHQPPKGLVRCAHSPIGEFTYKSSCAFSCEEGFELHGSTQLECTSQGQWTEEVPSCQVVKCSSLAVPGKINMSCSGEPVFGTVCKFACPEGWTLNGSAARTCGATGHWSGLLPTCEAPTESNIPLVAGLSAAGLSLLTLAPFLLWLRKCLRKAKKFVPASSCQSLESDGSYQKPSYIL
Sequence of Tumor necrosis factor (Homo sapiens) (P01375 whole entry, looked up): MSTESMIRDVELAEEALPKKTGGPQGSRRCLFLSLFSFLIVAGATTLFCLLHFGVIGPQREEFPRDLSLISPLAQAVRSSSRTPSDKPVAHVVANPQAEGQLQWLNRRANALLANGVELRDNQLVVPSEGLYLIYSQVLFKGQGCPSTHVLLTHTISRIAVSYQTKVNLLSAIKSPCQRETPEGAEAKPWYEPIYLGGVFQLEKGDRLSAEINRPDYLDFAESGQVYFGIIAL

CCCCNc1ccc(NCCCC)c2c1C(=O)c1ccccc1C2=O
inactive: [1] | CD40, CD40 (gene 958) | [2] | [3] | [4] | [5] | [6] | [7] | [8] | [9] | [10] | CD38, CD38 (gene 952) | CD69, CD69 (gene 969) | [11] | [12] | [13] | [14] | [15] | [16]

S=C(NC1CCCCC1)NC1CCCCC1
inactive: [1] | CD40, CD40 (gene 958) | [2] | [3] | [4] | [5] | [6] | [7] | [8] | [9] | [10] | CD38, CD38 (gene 952) | CD69, CD69 (gene 969) | [11] | [12] | [13] | [14] | [15] | [16]

O=C(c1ccc(O)cc1)c1ccc(O)cc1O
inactive: [1] | CD40, CD40 (gene 958) | [2] | [3] | [4] | [5] | [6] | [7] | [8] | [9] | [10] | CD38, CD38 (gene 952) | CD69, CD69 (gene 969) | [11] | [12] | [13] | [14] | [15] | [16]
active: CD38, CD38 (gene 952) 20 µM | [15] 14.2 µM

Nc1ccc(N)c(Cl)c1
inactive: [1] | [2] | [3] | [9] | [14]
active: CD40, CD40 (gene 958) 3.22 µM and 2.55 µM | [2] 13.9 µM | [3] 7.92 µM | [4] 25.9 µM and 32.6 µM | [5] 4.62 µM and 33.4 µM | [6] 32.7 µM and 32.2 µM | [7] 20 µM and 13 µM | [8] 8.8 µM and 15.4 µM | [9] 11.6 µM | [10] 5.43 µM and 5.78 µM | CD38, CD38 (gene 952) 15.9 µM | CD69, CD69 (gene 969) 22.9 µM and 18.4 µM | [11] 30.8 µM and 31.3 µM | [12] 30.4 µM and 31.3 µM | [13] 16.4 µM and 15.4 µM | [14] 30.8 µM | [15] 14.8 µM and 12.7 µM | [16] 27.7 µM

CCOc1nc(F)cc2nc(S(=O)(=O)Nc3c(Cl)cccc3C(=O)OC)nn12
inactive: [1] | CD40, CD40 (gene 958) | [2] | [3] | [4] | [5] | [6] | [7] | [8] | [9] | [10] | CD38, CD38 (gene 952) | CD69, CD69 (gene 969) | [11] | [12] | [13] | [14] | [15] | [16]

CCCCCCCCCCCCCCCC[N+](C)(C)CC
inactive: [7]
active: [1] 7.22 µM | CD40, CD40 (gene 958) 3.07 µM | [2] 5.7 µM | [3] 8.09 µM | [4] 1.62 µM | [5] 1.42 µM | [6] 2.58 µM | [8] 2.18 µM | [9] 4.58 µM | [10] 3.79 µM | CD38, CD38 (gene 952) 9.51 µM | CD69, CD69 (gene 969) 1.78 µM | [11] 2.24 µM | [12] 3.51 µM | [13] 1.94 µM | [14] 9.75 µM | [15] 0.314 µM | [16] 1.69 µM

O=C(Nc1ccccc1SSc1ccccc1NC(=O)c1ccccc1)c1ccccc1
inactive: [1] | [2] | [6] | [7] | [11] | [12] | [16]
active: CD40, CD40 (gene 958) 4.75 µM | [3] 5.19 µM | [4] 5.31 µM | [5] 2.65 µM | [8] 5.44 µM | [9] 5.18 µM | [10] 9.83 µM | CD38, CD38 (gene 952) 5.21 µM | CD69, CD69 (gene 969) 2.01 µM | [13] 2.78 µM | [14] 6.04 µM | [15] 3.19 µM

COCc1c(C(C)C)nc(C(C)C)c(/C=C/[C@@H](O)C[C@@H](O)CC(=O)O)c1-c1ccc(F)cc1
active: [4] 0.023 µM | [5] 0.00777 µM | CD69, CD69 (gene 969) 0.0293 µM | [14] 0.00783 µM | [15] 0.0185 µM | [16] 0.0355 µM
inactive: [1] | CD40, CD40 (gene 958) | [2] | [3] | [6] | [7] | [8] | [9] | [10] | [11] | [12] | [13]

C=C[Si](OC(C)=O)(OC(C)=O)OC(C)=O
inactive: [1] | CD40, CD40 (gene 958) | [2] | [3] | [4] | [5] | [6] | [7] | [8] | [9] | [10] | CD38, CD38 (gene 952) | CD69, CD69 (gene 969) | [11] | [12] | [13] | [14] | [15] | [16]
